# Reference: paper PMC4336329 (PLoS ONE, 2015)
# About 14,000 (4.5%) of roughly 310,000 compounds showed an effect of 50% or more. Effects have a minus sign here. The sample as a whole holds a higher share of strong results than the screen did.
# Molecular target: human ether-à-go-go-related gene (hERG) potassium channel (human, UniProt Q12809)
# Assay: primary screen, population patch clamp on CHO cells stably expressing hERG; higher = less effect of the substance
# 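Also: peak tail current of the secondary pulse compared with the same well before compound.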
# human ether-à-go-go-related gene (hERG) potassium channel, sequence (Q12809 whole entry, looked up): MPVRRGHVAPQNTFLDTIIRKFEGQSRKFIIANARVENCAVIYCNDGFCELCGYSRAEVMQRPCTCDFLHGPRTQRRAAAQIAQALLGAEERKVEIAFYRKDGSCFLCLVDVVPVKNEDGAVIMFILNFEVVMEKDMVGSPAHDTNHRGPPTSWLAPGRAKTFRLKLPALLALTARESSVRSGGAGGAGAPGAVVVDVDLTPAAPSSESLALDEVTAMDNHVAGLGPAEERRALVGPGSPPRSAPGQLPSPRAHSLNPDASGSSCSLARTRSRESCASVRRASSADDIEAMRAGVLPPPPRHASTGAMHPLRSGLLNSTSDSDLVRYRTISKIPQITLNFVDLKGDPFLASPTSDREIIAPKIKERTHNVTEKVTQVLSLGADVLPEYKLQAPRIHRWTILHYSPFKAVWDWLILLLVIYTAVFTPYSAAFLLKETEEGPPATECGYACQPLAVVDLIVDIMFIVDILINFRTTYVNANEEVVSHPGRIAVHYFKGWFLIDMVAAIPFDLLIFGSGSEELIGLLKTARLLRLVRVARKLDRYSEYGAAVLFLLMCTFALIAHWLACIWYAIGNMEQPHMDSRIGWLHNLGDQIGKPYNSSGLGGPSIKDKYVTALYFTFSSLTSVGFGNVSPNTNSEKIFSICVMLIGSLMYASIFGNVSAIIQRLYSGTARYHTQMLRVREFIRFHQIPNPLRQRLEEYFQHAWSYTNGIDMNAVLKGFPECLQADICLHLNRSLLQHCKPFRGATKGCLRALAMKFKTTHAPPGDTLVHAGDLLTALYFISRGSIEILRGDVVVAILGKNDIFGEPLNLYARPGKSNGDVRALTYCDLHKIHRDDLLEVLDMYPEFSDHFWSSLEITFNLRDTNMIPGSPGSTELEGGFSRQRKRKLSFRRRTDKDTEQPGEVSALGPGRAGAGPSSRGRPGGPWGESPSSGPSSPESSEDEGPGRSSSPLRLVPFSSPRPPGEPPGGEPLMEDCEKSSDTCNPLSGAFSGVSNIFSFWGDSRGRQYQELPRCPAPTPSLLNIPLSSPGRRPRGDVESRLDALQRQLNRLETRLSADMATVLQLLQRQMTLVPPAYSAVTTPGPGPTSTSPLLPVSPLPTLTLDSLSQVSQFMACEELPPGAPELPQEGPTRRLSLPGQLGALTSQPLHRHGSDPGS
row,SMILES,"hERG current change (%, negative = inhibition) at 10uM [%]"
1,CCC(C)(C(=O)NC1CCCCC1)N(CC1CCCO1)C(=O)c1ccccn1 (centres unmarked),-63.3
2,CCS(=O)(=O)NC(C)C(c1cccs1)N1CCN(c2ccc(OC)cc2)CC1 (centres unmarked),-7.31
3,NC(=O)c1ccsc1NC(=O)COC(=O)c1ccc(Cl)cc1,-5.38
4,Cc1ncc([N+](=O)[O-])n1CCOC(=O)Nc1ccc(Cl)c(Cl)c1,1.07
5,Cc1cccc(NS(=O)(=O)c2cccc(C(=O)NCc3ccccc3CN3CCOCC3)c2)c1,-26
6,CN1CCN(S(=O)(=O)c2cccc(C(=O)N(Cc3ccccc3)c3ccccc3)c2)CC1,-19.9
7,CC(C)CN1CCN(Cc2cccn2-c2ccc(Cl)cn2)CC1CCO (centres unmarked),-64.6
8,O=C(NCCc1ccco1)C(=O)NCC1OCCCN1S(=O)(=O)c1cc(F)ccc1F (centres unmarked),-8.36
9,Cc1nn(-c2ccccc2)c(C)c1/C=C/C(=O)OCC(=O)Nc1ccc(S(N)(=O)=O)cc1,13.1
10,CCOC(=O)C1=C(COC(=O)CC(C)c2ccccc2)NC(=O)NC1C (centres unmarked),-17.8
11,Cl.NC(=O)c1c(NC(=O)c2ccccc2)sc2c1CCN(Cc1ccccc1)C2,7.85
12,Cc1cccc(OCC(=O)Nc2ccc3c(c2)nc(CCN2CCCCC2)n3C)c1,-77.2
13,CCC[N+](CC#Cc1ccccc1)(CCC)CC(=O)OCC,-1.25
14,CC(=O)c1ccc(OC(=O)C2CSC3(C)CCC(=O)N23)cc1 (centres unmarked),12.4
15,NC(=O)C1CCN(C2CC(=O)N(Cc3cccs3)C2=O)CC1 (centres unmarked),0.931
16,COc1cccc2cc(C(C)N(CCCN3CCOCC3)C(=O)Nc3ccccc3)oc12 (centres unmarked),-16.9
17,COc1cccc(OC)c1OC(=O)/C=C/c1ccc(C)o1,6.2
18,O=C(N/C(=C/c1ccc(Cl)cc1)c1nc2ccccc2[nH]1)c1ccco1,9.34
19,Cn1c(SCc2nc(-c3ccc(Br)cc3)no2)nnc1-c1ccco1,-49.6
20,Cc1nc2ccccc2c2oc(C(=O)N3CCC(N4CCCCC4)CC3)cc12,-38.8
21,CC(C)(O)CC[C@@H](O)[C@](C)(O)C1CC[C@@]2(O)C3=CC(=O)[C@]4(O)C[C@@H](O)[C@@H](O)C[C@]4(C)C3CC[C@]12C (some centres unmarked),30.1
22,CN(C)c1ccc(/C=C/c2cc[n+](C)cc2)cc1.[I-],2.73
23,CCC(=O)c1ccc2c(c1)OCCO2,3.36
24,Nn1c(SC/C=C/c2ccccc2)nnc1-c1cccnc1,23.4
25,Cc1ccc(CSCCNC(=O)c2ccccc2)cc1,-13.6
26,Cc1ccc(C)c2c(N)c3c(nc12)CCCCC3.O=C(O)c1cncc(Br)c1,-88.4
27,O=C(CC(=O)Nc1ccc(Cl)cc1)N/N=C\c1cccc(F)c1,16.6

row,SMILES,"hERG current change (%, negative = inhibition) at 10uM [%]"
1,Cc1cccc2cc3c(N)c(C#N)sc3nc12,21.5
2,COc1ccc(OC)c(CN2CCSCC2)c1,9.69
3,O=C(O)C(=O)O.S=C(NCCc1ccccc1)N1CCN(Cc2ccccc2)CC1,0.0203
4,O=C(O)C1CCCCC1C(=O)Nc1ccccc1Cl (centres unmarked),15.1
5,O=C(CSc1ccc(Cl)cc1)NNC(=O)c1cccnc1,-21
6,O=C(C1COc2ccccc2O1)N1CCN(c2ccccc2Cl)CC1 (centres unmarked),1.69
7,COC(=O)c1c(N)sc(C(C)=O)c1C,0.466
8,CCC(C)(C)n1nnnc1C(c1ccc(C)cc1)N1CCN(Cc2ccc3c(c2)OCO3)CC1 (centres unmarked),-50.3
9,Cn1c(=O)c2c(n(C)c1=O)=NC1(CCCCC1)ON=2,-15.4
10,Nc1nc(CN2CCN(c3cccc(Cl)c3)CC2)nc(N2CCCc3ccccc32)n1,-6.96
11,CC(C)N1CCN(C(=O)c2ccc(OC3CCN(CCc4ccccc4)CC3)cc2)CC1,-0.0142
12,CC(C)c1ccc(OCC(O)CN2CCCC2)cc1.Cl (centres unmarked),-11.1
13,COc1ccccc1CCC(=O)OCC(=O)c1c(N)n(CC(C)C)c(=O)n(C)c1=O,-70.3
14,Cc1ccccc1NC(=O)CCN1CCN(C/C=C/c2ccccc2)CC1,-78.9
15,CC12CCC(=O)N1c1ccccc1C(=O)N2c1ccccc1 (centres unmarked),-9.9
16,CCOCCn1c(N2CCCC2)nc2c1c(=O)[nH]c(=O)n2C,15.1
17,Clc1ccc(-n2nnnc2-c2ccccc2)cc1,-0.933
18,CC1CCCN(S(=O)(=O)c2ccc3c(c2)c(=O)nc2ccc(Cl)cn23)C1 (centres unmarked),-10.5
19,CCCn1c(=O)c(C(=O)NCc2cccnc2)c(O)c2ccccc21,-34.7
20,Cc1cccc(/C(N)=N/OC(=O)Cc2cccs2)c1,-12.4
21,COc1cc2c3nnc(-c4ccc(F)cc4)c-3cn(Cc3ccccc3)c2cc1OC,-37.1
22,O=Cc1coc2ccc3ccccc3c2c1=O,14.5
23,Cc1cccc(-c2nnc(SCC3CNC(=O)O3)n2-c2ccc(Cl)cc2)c1 (centres unmarked),-40.3
24,CN1CCN(C2=NC(=O)/C(=C/c3ccccc3OS(=O)(=O)c3ccccc3)S2)CC1,-76.1
25,Cc1cc(C)nc(NC(=O)c2ccc(C)c(C)c2)n1,18
26,O=C(c1ccc([N+](=O)[O-])o1)N1CCN(c2nc3c(F)cc(F)cc3s2)CC1,-54.7
27,CCOC(=O)CNC(=O)c1sc2ncnc(N3CCc4ccccc4C3)c2c1C,-36.6

row,SMILES,"hERG current change (%, negative = inhibition) at 10uM [%]"
1,Cc1nc2ccc(NC(=O)c3cc(Cl)ccn3)cc2s1,17.4
2,O=C(COC(=O)c1ccccn1)Nc1ncc(C(F)(F)F)cc1Cl,-11.7
3,Cc1ccc(Cl)cc1NC(=S)N(CCCN1CCN(C)CC1)Cc1ccco1,-52.3
4,CN(Cc1ccc(N(C)C)cc1)C(=O)c1cc2ccccc2o1,-18.5
5,COc1ccc(F)cc1C(=O)C1CCCN(Cc2cccn2-c2ccccn2)C1 (centres unmarked),-83.5
6,Cc1ccnc(NC(=O)c2cccc(S(=O)(=O)N3CCOCC3)c2)c1,-18.9
7,COc1ccc(C(CNC(=O)COc2c(C)cc(C)cc2C)N2CCOCC2)cc1 (centres unmarked),-12.1
8,Cc1cccc(CN(C(=S)Nc2c(C)cccc2C)c2cccnc2)c1,-9.13
9,COc1ccc(C(=O)N/N=C/c2ccc(OC)c(COc3ccc(F)cc3)c2)cc1,-35.2
10,OCCC1CN(Cc2ccccc2O)CCN1CCCc1ccccc1 (centres unmarked),-74.8
11,COc1ccc(S(=O)(=O)N2CCC(C(=O)Nc3ccccc3N3CCCCC3)CC2)cc1OC,3.04
12,CCCCNC(=O)C1CCCN1C(=O)Nc1cccc(OC)c1 (centres unmarked),14
13,Cc1ccc(C)c(C(=O)CN2C(=O)c3ccccc3C2=O)c1,9.96
14,Cc1cccc2c(=O)oc(-c3ccccc3Cl)nc12,14.2
15,Cc1cc(C)cc(-n2c3nc4ccccc4nc3c3c(=O)n(Cc4ccco4)cnc32)c1,6.26
16,COc1ccccc1NS(=O)(=O)c1cccc(C(=O)NN)c1,-5.56
17,O=C(CSc1nnc(CNc2ccc(F)cc2)o1)N1CCCc2ccccc21,2.24
18,CCCSc1nc2cc(OC)c(OC)cc2c(=N)n1CCCN1CCOCC1,-74.6
19,CCOC(=O)/C=C/[C@H]1CCc2cccc(Cl)c2O1,9.23
20,Cc1ccc(S(=O)(=O)N2CCCCC2C(=O)O)cc1 (centres unmarked),6.47
21,O=C(Nc1ccc(Cl)cn1)C1CCCN(c2ncnc3c2nc2n3CCCCC2)C1 (centres unmarked),-57.7
22,O=C(NCc1cccs1)C1CCN(S(=O)(=O)c2ccc3c(c2)OCCO3)CC1,16.5
23,Cc1c(C#N)c(N)nc(Cl)c1C#N,25.9
24,COc1cc2cc(CCCOC(=O)c3ccc(C#N)cc3)oc(=O)c2cc1OC,-65
25,CCOC(=O)N1CCN(c2cc3nccnc3cc2F)CC1,-12.5
26,CC(=O)c1ccc2c(c1)OCCOCCOCCOCCO2,-49.3
